Laboratory results published in PubChem BioAssay AID504467 (National Center for Advancing Translational Sciences (NCATS), 2011).
Hit rate of the full screen: of about 330,000 compounds, about 7,700 (2.3%) were called active. About 26% were inconclusive and are not listed. Many of the other results were omitted from the sample, so actives are more common in it than they were. Values without a mark were called inactive. Calls come from the whole dose curve; as a rule, active = well fitted inhibition curve with a large enough effect; inconclusive = small, poorly fitted or top-dose-only effect, or effect the other way; inactive = flat fitted curve, though single readings scatter.

assay: qHTS screen for small molecules that inhibit ELG1-dependent DNA repair in human embryonic kidney (HEK293T) cells expressing luciferase-tagged ELG1; settings: HEK293T ELG1-luciferase reporter, luminescence, 16 h, DNA damage induced by 5-fluorouridine; series mostly up to 46.1 µM; activity change, negative = inhibition: at the top concentration; note: nearly all actives have a fitted effect of over 55% in size
Excerpt: NIH Molecular Libraries Probe Production Network [MLPCN] NIH Chemical Genomics Center [NCGC] MLPCN Grant: 1 R03 MH092164-01 Assay Provider: Kyungjae Myung, NHGRI, NIH Keywords: MLPCN, qHTS, NCGC, genotoxicity, cancer Assay Overview: Cancer cells divide rapidly compared to normal cells in the body. During cell division, cancer cells need to duplicate their genome by DNA replication. The failure of genome duplication leads to cancer cells' death. Therefore, inhibitors of DNA replication could specifically kill cancer cells. Based on this concept, many chemotherapeutic agents were developed and have been used to treat cancer patients. However, there are a limited number of agents available in the clinical setting, and some of those that do exist have low efficacy and severe side effects. Therefore, if we can find the compounds that effectively block DNA replication either by directly damaging DNA or by inhibiting other cellular mechanisms, the options for cancer treatment will be broadened. With this in mind, we developed a quantitative high-throughput ELG1-luciferase reporter gene assay. Small molecules that specifically block ELG1 function in response to DNA damage can be identified by monitoring the suppression of luciferase activity. Since ELG1 defines a pathway for repairing DNA damage, agents blocking ELG1 function can be used to sensitize cancer cells to chemotherapeutic agents whose mechanism of action involves the induction of DNA damage.
Assay Protocol Summary: For genotoxicity screening, 2,000 cells in 4 uL/well were dispensed into white, solid-bottom 1536-well plates using a solenoid-based dispenser. Following transfer of 1 uL 5-Fluorouridine and 23 nL compound or DMSO vehicle by a pin tool, the plates were incubated 16 hr at 37 °C and 5% CO2. 5 ul ONE-Glo (Promega) was then added to each plate and following a 30 min incubation at room temperature, luciferase activity was quantified on a ViewLux CCD-based plate reader.
% is set by controls: 0 for no effect and ±100 for the full control effect; potency is the fitted concentration of half-maximal effect.

Row | SMILES | activity change, negative = inhibition | Potency
1 | O=C(c1ccccc1)c1ccc(OCC(O)CN2CCCC2)cc1 (stereo not drawn) | -15% | 
2 | Cc1ccc(-c2nn(-c3ccccc3)cc2C(=O)NCCCN2CCCC2=O)cc1 | -12.5% | 
3 | COc1ccc(/C=C(/NC(=O)c2ccccc2)C(=O)Nc2cccc(C(=O)O)c2)cc1 | -13.3% | 
4 | COc1ccc(CNC(=O)C(c2ccc(O)cc2)N(Cc2ccco2)C(=O)c2snc(C(N)=O)c2N)cc1 (stereo not drawn) |  | 6.51 µM (active)
5 | Nc1ccc(Oc2ccc(Cl)cc2)cc1 | 0.524% | 
6 | O=C1c2ccccc2[C@@H]2C[C@@H](O)[C@H](Nc3ccccc3Cl)CCN12 | -12.1% | 
7 | Cc1ccccc1CNC(=O)CCC(=O)N1Cc2ccccc2Oc2ncccc21 | 13.4% | 
8 | O=c1[nH]c(N2CCN(Cc3ccc4c(c3)OCO4)CC2)nc2c1CCCC2 | 8.53% | 
9 | Cc1ccc(NC(=O)CN(C)C(=O)c2ccc(Cl)c(S(=O)(=O)NCc3ccco3)c2)cc1 | -3.5% | 
10 | Cn1c(=O)oc2cc(S(=O)(=O)N3CCC(C(=O)Nc4ccc(OC(F)(F)F)cc4)CC3)ccc21 | 9.71% | 
11 | O=C(NCCc1ccccn1)c1cc(-c2ccc(Cl)cc2)nc2ccccc12 |  | 23.1 µM (active)
12 | CCN(CC(=O)NCCc1ccccc1)S(=O)(=O)c1ccccc1 | 6.38% | 
13 | Cc1cccc(OCC(O)CN2CCN(S(=O)(=O)c3ccc(C)cc3C)CC2)c1 (stereo not drawn) |  | 11.6 µM (active)
14 | Cc1cccc(-c2oc3ccc(-c4ccc5c(c4)OCO5)cc3c2C#Cc2cncn2C)c1 | 19.1% | 
15 | Cc1cc(C)cc(NC(=O)CCN2C(=O)c3ccccc3C2=O)c1 | -4.22% | 
16 | COc1ccc(CCNc2nc3ccc(C)cc3n3cnnc23)cc1OC | -17.1% | 
17 | CCOC(=O)c1c(C)[nH]c(C)c1S(=O)(=O)N(C)CC(=O)Nc1ccccc1C | 2.89% | 
18 | Cc1ccc(NC(=S)NCCN2CCOCC2)cc1 | 2.53% | 
19 | O=C(Nc1cc(C(F)(F)F)ccc1Cl)c1cc(C2CC2)on1 | 2.26% | 
20 | CC(=O)NC12CC3CC(C1)CC(C(=O)N1CCN(S(=O)(=O)c4cccs4)CC1)(C3)C2 | -2.67% | 
21 | CCc1nn(CCCC(=O)Nc2ccc(C)cc2C)c(=O)c2cc3occc3n12 | 2.59% | 
22 | COc1ccc(C(CNC(=O)c2ccc(NS(=O)(=O)c3ccc(F)c(C)c3)cc2)N(C)C)cc1 (stereo not drawn) | 14.9% | 
23 | COC(=O)CSc1nc2ccccc2c(=O)n1Cc1ccccc1 | -3.93% | 
24 | CC(C)(C)c1ccc(SCCc2ccncc2)cc1 | 12.8% | 

Row | SMILES | activity change, negative = inhibition | Potency
25 | CCN(C[C@H]1N[C@@](Cc2ccccc2)(C(=O)OC)[C@H]2C(=O)N(Cc3ccccc3)C(=O)[C@@H]12)C(=O)c1ccc(C)cc1 | 0.138% | 
26 | Cc1cc(N2CCCC2)ccc1NC(=O)COc1ccc(Cl)cc1 | -10.8% | 
27 | Cc1noc(C)c1S(=O)(=O)N(C)C[C@H]1Oc2ccc(NC(=O)C3CC3)cc2C(=O)N([C@H](C)CO)C[C@@H]1C | 0.566% | 
28 | O=C(COC(=O)c1ccco1)Nc1ccc(Cl)cn1 | 23.5% | 
29 | COc1ccc(NS(=O)(=O)c2cc(NC(=O)C3CCCCC3)ccc2N2CCOCC2)cc1 |  | 20.6 µM (active)
30 | O=C(OCC(=O)N1CCN(C(=O)c2ccco2)CC1)c1ccc(Cl)c(Cl)c1 | 11.7% | 
31 | COc1cc(C(=O)N[C@@H](C)C(=O)NCc2ccco2)cc(OC)c1OC | 9.98% | 
32 | COc1ccc(Cn2c(=S)[nH]c3cc(C(=O)NCCCN4CCOCC4)ccc3c2=O)cc1 | -1.8% | 
33 | COc1cccc(C2CC(c3ccccc3)=NN2S(=O)(=O)c2ccccc2)c1OC (stereo not drawn) | -10.5% | 
34 | O=C(Nc1ccc2nc3n(c(=O)c2c1)CCCCC3)c1ccccc1Cl | -2.19% | 
35 | COc1ccc(C(=O)c2c3ccc([N+](=O)[O-])cc3[n+]([O-])n2CCCN)cc1 | -19.9% | 
36 | CN(c1ccccc1)S(=O)(=O)c1ccc(Cl)c(C(=O)OCC(N)=O)c1 | -2.61% | 
37 | CC(=O)Nc1cccc(NC(=O)c2ccc3c(c2)CCN3S(C)(=O)=O)c1 | -20.3% | 
38 | CC(C)(C)c1cc(C(=O)N/N=C/c2ccc([N+](=O)[O-])s2)n[nH]1 |  | 5.17 µM (active)
39 | COC(=O)c1cnc(Nc2cc(C)ccc2OC)c2ccccc12 | -1.92% | 
40 | CCn1c(C(O)c2cc(OC)ccc2OC)nc2ccccc21 (stereo not drawn) | -22% | 
41 | COc1ccc(NC(=O)c2cc3nc(-c4ccccc4)cc(C)n3n2)cc1OC |  | 10.3 µM (active)
42 | O=C(CSc1ccc2nnc(-c3ccccc3)n2n1)N1CCCc2ccccc21 |  | 25.9 µM (active)
43 | COc1cccc(OC)c1C(=O)Nc1ccc(Cc2ccncc2)cc1 | -9.05% | 
44 | C/C(=N/NC(=O)c1ccncc1)c1ccc2c(c1)OCO2 | 0% | 
45 | COCCn1cnnc1SCC(=O)Nc1cccc(S(=O)(=O)N2CCCCC2)c1 | 4.22% | 
46 | O=C1COc2ccc(C(=O)CSc3ccc(Br)cc3)cc2N1 | -17% | 
47 | Cn1c(-c2sc3cc(C(F)(F)F)cnc3c2-c2ccccc2)n[nH]c1=S | -13.7% | 
48 | O=C(Nc1nc2ccc([N+](=O)[O-])cc2s1)c1ccc(S(=O)(=O)N2CCCc3ccccc32)cc1 |  | 2.31 µM (active)
